{"source": "PubChem BioAssay (NCATS)", "note": "Calls of active or inactive are those of the source. Where a call stands in place of a potency, no number is given. Calls follow the shape of the dose curve; as a rule, active = well fitted cell-killing curve with a large enough effect; inconclusive = small, poorly fitted or top-dose-only effect; inactive = flat fitted curve, though single readings scatter. Potency is read from the fitted curve at half-maximal effect."}
{"test": "MultiTox-Fluor Cytotoxicity Assay - LYMP1-003 - Live Cells (AID 962)", "conditions": "LYMP1-003 lymphoblastoid cells, MultiTox-Fluor live-cell protease fluorescence; series mostly up to 92.2 µM", "description": "NIH Chemical Genomics Center [NCGC]\nNIH Molecular Libraries Screening Centers Network [MLSCN]\nNational Institutes of Environmental Health Sciences [NIEHS]\nNational Toxicology Program [NTP]\nWe have developed a 1536-well cell-based assay for quantitative high throughput screening (qHTS) against a number of cell lines to determine in vitro cytotoxicity of small molecules. This particular assay uses a human lymphoblastoid cell line (LYMP1-003) purchased from Coriell Institute.\nNCGC Assay Protocol Summary:\nThe MultiTox-Fluor Cytotoxicity Assay (Promega) is a homogeneous method to simultaneously measure the relative number of live and dead cells in culture by detecting changes in cell membrane integrity. There are two fluorogenic peptide substrates in the assay reagent. Viable cells are determined when the cell-permeant substrate (GF-AFC) enters the cell and is cleaved by protease from live cells resulting in liberated fluorophore. This live-cell protease activity restricted to viable cells is proportional to cell number. The dead cells are determined by using fluorogenic cell-impermeant peptide substrate (bis-AAF-R110) which cleaved by dead cell proteases leaking from damaged cell membrane.\nUsing the MultiTox-Fluor Cytotoxicity Assay, the relative number of live cells was measured in the lymphoblastoid cell line with complete culture medium following compound treatment for 16 hours. The assay was performed in opaque black Kalypsys 1536-well plates. In the screen, tetraoctylammonium bromide was used as positive control. Library compounds were measured for their ability to cause acute toxicity in the cell line, as reflected by a decrease in live cell protease activity, in a concentration-dependent manner. […] AC50 values were determined from concentration-response data modeled with the standard Hill equation.\nqHTS protocol for MultiTox-Fluor Cytotoxicity assay\n[Step] [Parameter] [Value] [Description]\n1. Reagent; 5 uL; 2500 lymphoblastoid cells/well\n2. Time; 5 hr; 37 C incubation\n4. Controls; 23 nL; Tetraoctylammonium bromide 6.4pM to 92 uM\n5. Time; 16 hr; 37 C incubation\n6. Reagent; 5 uL; MuliTox-Fluor Assay reagent\n7. Time; 60 min; Room Temperature\n8. Detection; live-cell fluorescence (Ex/Em=405/510); EnVision plate reader\nKeywords: cell viability, cytotoxicity, lymphoblastoid cell line, fluorescence, NTPHTS, NTPHTS_NCGC, NIEHS, EPA, DSSTox, MLSMR, MLSCN, NIH Roadmap, qHTS, NCGC"}
{"smiles": "COc1cc(-c2ccc(N=C=O)c(OC)c2)ccc1N=C=O", "Potency": "inactive"}
{"smiles": "C=CC1CO1", "note": "(stereo not given)", "Potency": "inactive"}
{"smiles": "Cc1ccc2ccc3cccc4ccc1c2c34", "Potency": "inactive"}
{"smiles": "COc1ccc(C(=O)Nc2ccccc2)cc1[N+](=O)[O-]", "Potency": "inactive"}
{"smiles": "Cc1c2ccccc2c(C)c2c1ccc1ccccc12", "Potency": "inactive"}
{"smiles": "CCc1ccc(C(c2ccc(CC)cc2)C(Cl)Cl)cc1", "Potency": "inactive"}
{"smiles": "CC(C)COC(=O)COc1cc(Cl)c(Cl)cc1Cl", "Potency": "inactive"}
{"smiles": "C/C=C1/C(=O)C[C@H]2[C@@H]3CCC4=CC(=O)CC[C@]4(C)[C@H]3CC[C@]12C", "Potency": "inactive"}
{"smiles": "C=Cc1cccc(C)c1", "Potency": "inactive"}
{"smiles": "COc1ccc(C)cc1N", "Potency": "inactive"}
{"smiles": "CCOC(=O)C1OC1c1ccccc1", "note": "(stereo not given)", "Potency": "inactive"}
{"smiles": "Cc1ccc(O)c(N)c1", "Potency": "inactive"}
{"smiles": "CC(=O)OC(C(=O)c1ccccc1)c1ccccc1", "note": "(stereo not given)", "Potency": "inactive"}
{"smiles": "C=CC(C)(O)CCCC(C)CCCC(C)CCCC(C)C", "note": "(stereo not given)", "Potency": "inactive"}
{"smiles": "Nc1cc(C(=O)O)c(O)c(S(=O)(=O)O)c1", "Potency": "inactive"}
{"smiles": "O=[N+]([O-])c1cccc(I)c1", "Potency": "inactive"}
{"smiles": "CC(/C=C/C=C(C)/C=C/C(=O)O)=C\\C=C\\C=C(C)\\C=C\\C=C(C)\\C=C\\C(=O)O", "Potency": "inactive"}
{"smiles": "CC(C)(C)C(=O)C1C(=O)c2ccccc2C1=O", "Potency": "inactive"}
{"smiles": "Cc1cc(-c2ccc(N=Nc3cc(S(=O)(=O)O)c4ccccc4c3N)c(C)c2)ccc1N=Nc1cc(S(=O)(=O)O)c2ccccc2c1N", "Potency": "inactive"}
{"smiles": "CC(=O)c1ccc(Cl)c(Cl)c1Cl", "Potency": "inactive"}
{"smiles": "Oc1c(Cl)cc(Cl)c(Cl)c1Cl", "Potency": "inactive"}
{"smiles": "Clc1nc2ccccc2nc1Cl", "Potency": "inactive"}
{"smiles": "CC(C)S", "Potency": "inactive"}
{"smiles": "Nc1cc([N+](=O)[O-])ccc1O", "Potency": "inactive"}
{"smiles": "Cc1c(C(=O)O)c(O)cc2c1C(=O)c1c(O)c([C@H]3O[C@H](CO)[C@@H](O)[C@H](O)[C@H]3O)c(O)c(O)c1C2=O", "Potency": "inactive"}
{"smiles": "OC1CCCCC1", "Potency": "inactive"}
{"smiles": "CC(=O)CC(=O)Nc1ccccc1", "Potency": "inactive"}
{"smiles": "CC(=O)OCc1ccc2c(c1)OCO2", "Potency": "inactive"}
{"smiles": "CCCCC(CC)COP(=O)(OCC(CC)CCCC)OCC(CC)CCCC", "note": "(stereo not given)", "Potency": "inactive"}
{"smiles": "Oc1cc2c(cc1O)[C@H]1c3ccc(O)c(O)c3OC[C@@]1(O)C2", "Potency": "50.1 µM (active)"}
{"smiles": "O=C1OC(=O)c2ccccc21", "Potency": "inactive"}
{"smiles": "Oc1ccc2c(c1)OCO2", "Potency": "inactive"}
{"smiles": "CN(C)c1ccc(Cc2ccc(N(C)C)cc2)cc1", "Potency": "inactive"}
{"smiles": "CCCCC(CC)COCCCN", "note": "(stereo not given)", "Potency": "inactive"}
{"smiles": "c1cc2c3c(c1)ccc1cccc(c13)C2", "Potency": "inactive"}
{"smiles": "CCCCOC(=O)COc1ccc(Cl)cc1Cl", "Potency": "inactive"}
{"smiles": "O=[N+]([O-])c1cc(N(CCO)CCO)ccc1NCCO", "Potency": "inactive"}
{"smiles": "CCCCCCCC/C=C\\CCCCCCCC(=O)N(CCO)CCO", "Potency": "inactive"}
{"smiles": "Cc1ccc(C(=O)O)cc1[N+](=O)[O-]", "Potency": "inactive"}
{"smiles": "CCCCCCN", "Potency": "inactive"}
